# Where “and” joins values, the source holds several entries; their conditions need not be identical. Equal entries are not always repeated. The campaign covered roughly 190,000 compounds. About 6,900 (3.6%) were called active. Rule as the data show it: active = inhibition above about 50%; inactive = the rest. The list comes from a sample in which actives are over-represented; it also holds similar structures and randomly drawn compounds. The source holds several records for some structures; these can differ, active in one and inactive in another.
# Target: Huntingtin (Homo sapiens) (UniProt P42858)
# Assay: mutant huntingtin-calmodulin interaction inhibitors – biochemical, AlphaScreen, primary screen (AID 1671202);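 also: 0% = both proteins with DMSO and 100% = one protein alone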
# Conditions: AlphaScreen His-mHTT/GST-CaM binding, luminescence; at 15 µM, stronger effect = higher value
# Huntingtin (Homo sapiens), sequence (P42858 whole entry, looked up, stated change not applied): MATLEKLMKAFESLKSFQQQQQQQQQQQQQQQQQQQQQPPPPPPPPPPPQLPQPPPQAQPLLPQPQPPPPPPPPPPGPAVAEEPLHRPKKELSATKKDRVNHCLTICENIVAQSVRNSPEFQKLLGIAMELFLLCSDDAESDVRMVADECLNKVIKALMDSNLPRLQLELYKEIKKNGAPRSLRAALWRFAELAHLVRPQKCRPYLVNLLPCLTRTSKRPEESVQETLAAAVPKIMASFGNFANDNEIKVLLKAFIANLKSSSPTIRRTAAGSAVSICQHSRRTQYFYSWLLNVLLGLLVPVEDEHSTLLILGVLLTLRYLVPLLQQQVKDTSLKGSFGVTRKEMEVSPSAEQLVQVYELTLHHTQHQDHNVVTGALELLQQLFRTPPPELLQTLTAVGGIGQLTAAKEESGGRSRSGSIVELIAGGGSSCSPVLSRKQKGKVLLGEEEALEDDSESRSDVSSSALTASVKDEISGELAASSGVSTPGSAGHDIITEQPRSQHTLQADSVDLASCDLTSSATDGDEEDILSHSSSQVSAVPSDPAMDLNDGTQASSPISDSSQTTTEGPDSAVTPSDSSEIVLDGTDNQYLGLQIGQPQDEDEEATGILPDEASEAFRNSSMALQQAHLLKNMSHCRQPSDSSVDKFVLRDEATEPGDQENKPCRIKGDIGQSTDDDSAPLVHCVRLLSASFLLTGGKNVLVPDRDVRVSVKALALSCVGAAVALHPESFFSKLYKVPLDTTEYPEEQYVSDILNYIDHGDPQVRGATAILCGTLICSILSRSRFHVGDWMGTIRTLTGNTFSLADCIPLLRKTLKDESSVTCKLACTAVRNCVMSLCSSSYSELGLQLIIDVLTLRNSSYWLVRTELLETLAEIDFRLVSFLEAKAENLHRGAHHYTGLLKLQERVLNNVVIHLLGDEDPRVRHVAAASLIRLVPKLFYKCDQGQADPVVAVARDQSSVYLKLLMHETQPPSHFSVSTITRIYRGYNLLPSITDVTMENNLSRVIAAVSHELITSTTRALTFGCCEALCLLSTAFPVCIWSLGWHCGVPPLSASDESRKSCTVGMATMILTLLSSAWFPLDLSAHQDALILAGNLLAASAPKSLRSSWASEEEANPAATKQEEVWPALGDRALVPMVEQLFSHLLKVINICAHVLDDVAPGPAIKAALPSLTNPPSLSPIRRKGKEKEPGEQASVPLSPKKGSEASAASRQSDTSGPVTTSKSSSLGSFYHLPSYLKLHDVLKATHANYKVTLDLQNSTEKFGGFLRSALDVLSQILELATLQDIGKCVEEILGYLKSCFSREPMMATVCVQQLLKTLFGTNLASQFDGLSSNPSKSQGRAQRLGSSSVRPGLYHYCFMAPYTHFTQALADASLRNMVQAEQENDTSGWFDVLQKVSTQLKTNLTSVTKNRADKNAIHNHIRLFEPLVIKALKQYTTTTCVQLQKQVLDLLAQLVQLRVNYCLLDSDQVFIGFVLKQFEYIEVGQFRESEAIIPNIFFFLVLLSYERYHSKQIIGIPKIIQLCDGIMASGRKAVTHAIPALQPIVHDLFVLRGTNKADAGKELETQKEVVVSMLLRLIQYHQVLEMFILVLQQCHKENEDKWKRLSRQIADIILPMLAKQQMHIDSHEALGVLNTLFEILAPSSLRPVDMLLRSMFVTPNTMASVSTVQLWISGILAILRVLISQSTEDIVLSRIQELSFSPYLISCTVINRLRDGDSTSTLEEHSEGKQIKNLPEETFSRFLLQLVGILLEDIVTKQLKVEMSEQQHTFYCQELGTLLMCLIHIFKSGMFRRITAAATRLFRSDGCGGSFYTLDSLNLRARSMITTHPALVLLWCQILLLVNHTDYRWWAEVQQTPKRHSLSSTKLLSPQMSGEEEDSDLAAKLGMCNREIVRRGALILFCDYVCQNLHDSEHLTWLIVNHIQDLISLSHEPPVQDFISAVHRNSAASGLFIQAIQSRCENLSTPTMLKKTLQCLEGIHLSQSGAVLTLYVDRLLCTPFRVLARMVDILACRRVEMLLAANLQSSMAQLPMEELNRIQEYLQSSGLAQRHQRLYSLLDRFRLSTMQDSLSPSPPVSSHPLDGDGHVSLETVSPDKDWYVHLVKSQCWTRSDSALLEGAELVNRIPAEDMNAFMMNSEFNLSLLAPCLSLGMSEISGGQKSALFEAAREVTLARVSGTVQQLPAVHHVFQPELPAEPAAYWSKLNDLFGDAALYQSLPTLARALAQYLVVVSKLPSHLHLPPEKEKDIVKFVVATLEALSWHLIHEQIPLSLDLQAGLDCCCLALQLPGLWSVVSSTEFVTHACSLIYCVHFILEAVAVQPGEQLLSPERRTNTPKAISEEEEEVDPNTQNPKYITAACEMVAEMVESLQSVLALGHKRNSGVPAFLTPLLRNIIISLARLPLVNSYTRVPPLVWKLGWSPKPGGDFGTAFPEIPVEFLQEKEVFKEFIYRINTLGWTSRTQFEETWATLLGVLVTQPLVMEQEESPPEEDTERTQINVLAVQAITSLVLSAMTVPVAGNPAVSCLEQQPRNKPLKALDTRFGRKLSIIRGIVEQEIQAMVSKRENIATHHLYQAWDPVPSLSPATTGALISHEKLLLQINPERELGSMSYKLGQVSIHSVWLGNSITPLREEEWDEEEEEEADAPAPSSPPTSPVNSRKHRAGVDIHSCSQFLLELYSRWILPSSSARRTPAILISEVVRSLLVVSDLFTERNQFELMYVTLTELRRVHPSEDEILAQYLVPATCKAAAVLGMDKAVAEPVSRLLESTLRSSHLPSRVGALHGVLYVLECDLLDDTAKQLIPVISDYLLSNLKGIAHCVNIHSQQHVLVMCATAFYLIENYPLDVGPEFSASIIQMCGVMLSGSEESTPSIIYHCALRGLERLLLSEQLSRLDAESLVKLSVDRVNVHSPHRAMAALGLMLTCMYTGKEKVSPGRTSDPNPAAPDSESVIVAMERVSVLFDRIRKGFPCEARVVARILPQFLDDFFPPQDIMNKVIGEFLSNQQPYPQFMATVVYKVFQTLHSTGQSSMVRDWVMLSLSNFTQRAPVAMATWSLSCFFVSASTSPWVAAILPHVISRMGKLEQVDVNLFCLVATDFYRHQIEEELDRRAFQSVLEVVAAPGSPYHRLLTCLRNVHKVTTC
row,SMILES,inhibition
1,Cc1ccc(CNC(=O)CCC(=O)N2CCCn3nc(C)cc32)cc1,1.63% (inactive)
2,CCOC(=O)N1CCC(c2nnc(Cc3ccc(OC)cc3)s2)CC1,-8.5% (inactive)
3,COc1ccc(-c2cc3nc4c(c(=O)n3[nH]2)CCN(C(=O)c2ccccc2C)C4)cc1,65.3% (active)
4,COc1ccc(C2CC(=O)C(C=Nc3cc(Cl)ccc3O)=C(O)C2)cc1 (stereo not given),4% (inactive)
5,CCOc1cc(/C=C2\NC(=O)NC2=O)cc(Cl)c1OCc1ccc([N+](=O)[O-])cc1,74% (active)
6,COc1ccc(S(=O)(=O)CCC(=O)Nc2ccccc2C(F)(F)F)cc1,1% (inactive)
7,Cc1ccccc1-n1ccn(CC(=O)NCc2ccco2)c(=O)c1=O,1% (inactive)
8,CC(=O)N1c2ccccc2NC2=C(C(=O)CC(C)(C)C2)C1c1ccc(N(C)C)cc1 (stereo not given),29.3% (inactive)
9,Cc1ccc(NC(=O)CSc2cccc3cccnc23)c(C)c1,86% (active)
10,O=C(Nc1ccc(N2CCN(C3CCCC3)C2=O)nc1)c1cc(F)cc(F)c1,-7.5% (inactive)
11,COc1cc(OC)c(OC)cc1CN1CCN(Cc2ccc3c(c2)OCO3)CC1,2.4% (inactive)
12,COCOCCn1cc(CN2CCS(=O)(=O)N(Cc3ccc(-c4ccccc4)cc3)C(CC(C)C)C2=O)nn1 (stereo not given),60.8% (active)
13,Cc1c(NC(=O)c2cccc([N+](=O)[O-])c2C)cccc1-c1nc2ccccc2[nH]1,16% (inactive)
14,O=C(Nc1ccc(C(F)(F)F)cc1)N1CCc2[nH]cnc2C1c1ccncc1 (stereo not given),11.1% (inactive)
15,Cc1onc(-c2ccccc2)c1C(=O)Nc1ccc(S(N)(=O)=O)cc1,-0.8% (inactive)
16,COc1cccc(C(=O)NCC2Cc3cc(OC)ccc3O2)c1 (stereo not given),-0.8% (inactive)
17,Cc1ccccc1CNC(=O)CCC1CCCN(C(=O)Nc2ccccc2F)C1 (stereo not given),-0.96% (inactive)
18,COc1ccc(NC(=O)C2=C(C)Nc3ncnn3C2c2cc(OC)c(OC)cc2OC)cc1 (stereo not given),0% (inactive)
19,COc1cccc(C=C2Oc3c(ccc(O)c3CN3CC4CC(C3)c3cccc(=O)n3C4)C2=O)c1 (stereo not given),32.3% (inactive)
20,CNC(=O)C(=O)Nc1ccc(OC)cc1,2% (inactive)
21,CCOC(=O)C1CCN(C(=O)C2CCc3sc(C(=O)N4CCCCC4)cc3C2)CC1 (stereo not given),4.24% (inactive)
22,Nc1c(C(=O)Nc2ccccc2I)sc2nc(-c3cccs3)ccc12,-8% (inactive)
23,NCCN1C(=O)c2[nH]nc(-c3ccccc3)c2C1c1ccccc1 (stereo not given),9% (inactive)
24,O=C(/C=C/c1ccco1)Nc1c2c(nn1-c1ccc(Cl)cc1)CSC2,98% (active)
25,Cc1cc(C)cc(N2C(=O)C(N3C(=O)c4ccccc4C3=O)C2c2ccc(F)cc2)c1 (stereo not given),3% (inactive)

row,SMILES,inhibition
1,Cc1ccc(C2=CC(c3ccc(Br)cc3)n3ncnc3N2)cc1 (stereo not given),7% (inactive)
2,CCOc1ccccc1NC(=O)Nc1ccc2c(c1)CN(C(=O)c1ccco1)CC2,28.9% (inactive)
3,CC(Oc1ccc(Cl)cc1)C(=O)N1CCn2c(nnc2C(C)C)C1 (stereo not given),2.1% (inactive)
4,COCCN=C1Nc2ccccc2CNC12CCN(C(=O)c1cccc(C(F)(F)F)c1)C2 (stereo not given),18.7% (inactive)
5,CCCCN1CCN(C(=O)c2cn3cc(C)ccc3n2)CC1,0.1% (inactive)
6,CN(C)CCCn1c(-c2ccc(Cl)cc2)csc1=Nc1ccccc1,89% (active)
7,c1ccc2c(c1)CC1(CCCCC1)N=C2N1CCOCC1,-5.33% (inactive)
8,CC(C)(C)C(=O)NCCNc1ccc([N+](=O)[O-])cc1,2.2% (inactive)
9,Cc1ccc(C)c(N=c2oc3ccccc3cc2C(=O)Nc2nccs2)c1,-4% (inactive)
10,O=C(CSc1ccc(C(F)(F)F)cc1[N+](=O)[O-])Nc1ccccc1Cl,8% (inactive)
11,CCC(=O)NCc1csc(C2CCCN(C(=O)C(C)(C)C)C2)n1 (stereo not given),1.52% (inactive)
12,CCc1cccc(NC(=O)N2CCc3c(c(-c4nc(C)no4)nn3C)C2)c1,53.9% (active)
13,COc1ccc(-c2ccc(CN3C(CC(C)C)C(=O)N(Cc4cn(CC5CCCCC5)nn4)CCS3(=O)=O)cc2)cc1 (stereo not given),3.9% (inactive)
14,CCOC(=O)C1CCc2sc(NC(=O)C3COCC(=O)N3Cc3ccccc3)nc21 (stereo not given),64.1% (active)
15,Cc1nnc2ccc(S(=O)(=O)N(Cc3ccc(F)cc3)c3ccccc3)cn12,54.8% (active)
16,CC(C)c1ccc(OCC(=O)Nc2ccccc2[N+](=O)[O-])cc1,3.8% (inactive)
17,COc1cc(/C=C(\C#N)c2nc3ccccc3[nH]2)ccc1OCC#N,12% (inactive)
18,COc1cc(C=C2C(=O)c3ccccc3C2=O)ccc1OCc1ccccc1,4% (inactive)
19,CCOc1ccc2nc(C(=O)Nc3ccc(Br)cc3)sc2c1,-2% (inactive)
20,CS(=O)(=O)N1CCc2cc(NC(=O)Nc3cccc(C(F)(F)F)c3)ccc21,16.1% (inactive)
21,Cc1ccc(C(=O)N2CCc3sc(C(=O)NCCC(C)C)cc3C2)cc1,-0.52% (inactive)
22,COc1ccccc1NC(=O)c1cc(S(=O)(=O)NCc2ccccc2Cl)ccc1F,-3% (inactive)
23,Cc1cccc(-c2cc(C3CCN(C(=O)Cc4ccsc4)CC3)[nH]n2)c1,59.9% (active)
24,Cc1ccc(OCC(O)CNC2CCCCC2)cc1 (stereo not given),-7.1% (inactive)
25,CC1CN(C(=O)C2(c3ccccc3)CC2)CC1c1nc(-c2cccnc2)no1 (stereo not given),29.4% (inactive)

row,SMILES,inhibition
1,CC(=O)N(C)CC(=O)N1N=C(c2cccs2)CC1c1ccccc1Cl (stereo not given),1.2% (inactive)
2,COC(=O)c1ccc(CN2CCCC2c2cc(C)on2)cc1 (stereo not given),1.57% (inactive)
3,O=C1C[C@H]2C=CCc3cccc(c32)CN1Cc1ccccc1,100% (active)
4,COCCN1C(=O)c2ccccc2C(C(=O)NCC2CCCO2)C1c1ccc(F)cc1 (stereo not given),0% (inactive)
5,Cc1ccc(N2C(=O)CC(Nc3ccc(N4CCOCC4)cc3)C2=O)c(Br)c1 (stereo not given),60.1% (active) and 18.3% (inactive)
6,COc1cc(OC)cc(C(=O)N2CCc3c(c(C(=O)NCc4cccc(C)c4)nn3C)C2)c1,40.8% (inactive)
7,COc1ccc(-c2cc3c(c4c2ccn4C)C2CCC3C2)cn1 (stereo not given),52.6% (active)
8,COc1ccccc1NC(=O)CC(C)c1ccccc1 (stereo not given),-7.2% (inactive)
9,COc1ccccc1OCC(=O)Nc1c2c(nn1-c1ccc(F)cc1)CS(=O)(=O)C2,-5.8% (inactive)
10,O=C(NCc1ccco1)c1cc2nc(-c3ccc(Cl)cc3)cc(C(F)(F)F)n2n1,-2% (inactive)
11,CCN(CC)CCCNC(=O)c1c(O)c2cc(F)cc3c2n(c1=O)C(C)CC3 (stereo not given),98% (active)
12,CCOc1c(Br)cc(/C=C2\NC(=O)N(Cc3ccccc3F)C2=O)cc1OC,-4% (inactive)
13,C=CCn1c(-c2ccccc2)csc1=Nc1ccc(O)cc1,69% (active)
14,COc1ccccc1C(=O)N1CCc2nc(-c3ccc(Cl)cc3)ncc2C1,9.54% (inactive)
15,CCOC(=O)c1ccc(OCC2c3cc(OC)c(OC)cc3CCN2C(=O)c2ccccc2OC)cc1 (stereo not given),34.4% (inactive)
16,COc1cc(C(=O)N2CCC(CC(=O)NC3CCCC3)CC2)cc(OC)c1OC,-1.18% (inactive)
17,O=C(NCc1ccc2c(c1)OCO2)c1cc2c(s1)CCN(C(=O)c1ccc(F)cc1)C2,1.84% (inactive)
18,CSC1=C(C#N)C(c2cccs2)CC(=O)N1 (stereo not given),-7.7% (inactive)
19,CNC(=O)c1c(NC(=O)c2ccc(Br)s2)sc(C)c1C,-10.4% (inactive)
20,Cn1cccc1CN(C(=O)Nc1ccccc1Cl)C1CC1,22% (inactive)
21,Fc1ccc(C2CC(c3ccc(Br)cc3)Nc3ncnn32)cc1 (stereo not given),7% (inactive)
22,CCC(=O)NCc1csc(C2CCN(C(=O)c3cccs3)CC2)n1,5.45% (inactive)
23,COc1ccc(-c2ccc(CN3C(C(C)C)C(=O)N(Cc4cn(CC5CCCCC5)nn4)CCS3(=O)=O)cc2)cn1 (stereo not given),29.4% (inactive)
24,CCN(CC)CC(O)COc1ccc(C23CC4CC(CC(C4)C2)C3)cc1 (stereo not given),98.6% (active)
25,O=C(NCc1[nH]nc2ccccc12)c1ccc(Br)o1,-1.8% (inactive)

row,SMILES,inhibition
1,N#CCSc1nc2c(c(=O)n1Cc1ccccc1)C1(CCCC1)Cc1ccccc1-2,-2.7% (inactive)
2,CCCC(=O)NC(c1ccccc1OC)c1cc([N+](=O)[O-])c2cccnc2c1O (stereo not given),100% (active)
3,CCOC(=O)C1CCCN(CC(O)COC2CC3CCC2(C)C3(C)C)C1 (stereo not given),6.9% (inactive)
4,CCCCS(=O)(=O)N1CC=C(c2cn(CC)c3ncccc23)CC1,8.9% (inactive)
5,CC(NC(=O)CN1CCOCC1)C1CC1 (stereo not given),-8.9% (inactive)
6,COc1ccc(C2NC(c3ccc(OC)c(OC)c3)C(C)C(=O)C2C)cc1OC (stereo not given),10% (inactive)
7,CCOC(=O)N1CCCN(C(=O)OCC)CC1,-5.6% (inactive)
8,CCCn1c(C2CCN(C(=O)CCC3CCCC3)C2)nc2cccnc21 (stereo not given),19.8% (inactive)
9,CC(C)CNC(=O)C1CCN(c2nc3ccc(-c4ccncc4)nc3s2)CC1,4.07% (inactive)
10,COc1ccc(CNc2ccc3c(c2)CCC3)cc1OC,62.8% (active)
11,O=C(Nc1cccs1)N1CCN(c2ccc(-c3ccco3)nn2)CC1,52% (active)
12,COc1nccnc1NS(=O)(=O)c1ccc(NC(=O)c2ccc(C(C)(C)C)cc2)cc1,13.2% (inactive)
13,COc1ccc(-c2c(C(F)(F)F)oc3cc(O)ccc3c2=O)cc1,10% (inactive) and -0.6% (inactive)
14,Cc1ccc(C(=O)N2CCN(c3nc(CN4CCCCC4)cs3)CC2)cc1F,2% (inactive)
15,Cn1nc(-c2nnc(-c3ccccc3Cl)o2)c2c1CCN(C(=O)CCc1ccccc1)C2,76.5% (active)
16,COc1ccc(-c2c(C)c3ccc(OCCN4CCCCC4)cc3oc2=O)cc1OC,-2.1% (inactive)
17,COc1ccc(CCCN)cc1OC,-2.8% (inactive)
18,CC(=O)c1sc(NC(=O)c2ccccc2[N+](=O)[O-])nc1C,-19.4% (inactive)
19,O=C(CSC1=Nc2ccccc2C2=NC(Cc3ccccc3)C(=O)N12)c1ccc(O)c(O)c1 (stereo not given),57% (active)
20,Cc1ccc(Cl)cc1NC(=O)N1CC=C(c2cn(C)c3ncccc23)CC1,19.5% (inactive)
21,COc1ccc(Cl)cc1NC(=O)C1CC(=O)N(c2ccc3c(c2)CCN3C(C)=O)C1 (stereo not given),2.25% (inactive)
22,O=C(CCCn1cccc1)Nc1nc(-c2ccco2)cs1,28.4% (inactive)
23,CCCc1cc(C2CCCN2Cc2cc(OC)c(OC)cc2OC)no1 (stereo not given),37.6% (inactive)
24,O=C1CC[C@@]23CCCN2C(=O)CCC[C@H]3[C@H]1Cc1ccccc1,1.2% (inactive)
25,COc1ccc(N2COc3ccc4c(=O)c(-c5ccccc5)coc4c3C2)c(OC)c1,75.6% (active)
